Laboratory results from PubChem BioAssay (NCATS).
Several values for one entry are separate records, joined by “and”; a condition that tells them apart may be missing. Identical values can stand only once. Activity calls are given as the source filed them. The call rests on the fitted dose curve.

molecular target: Glucocorticoid receptor (Homo sapiens) (UniProt P04150); experiment: GR-EFC Redistribution (AID 451); conditions: CHO-K1 GR-EFC translocation, beta-gal luminescence, 2 h
From the text: NIH Molecular Libraries Screening Centers Network [MLSCN]
NIH Chemical Genomics Center [NCGC]
The glucocorticoid receptor (GR) is a cytoplasmic receptor that belongs to the nuclear receptor family of ligand-dependent transcription factors. Upon glucocorticoid binding to its receptor, the glucocorticoid-GR complex translocates into the nucleus, where it binds as a dimer to specific DNA sequences (glucocorticoid response elements), enhancing or suppressing transcription of a wide variety of glucocorticoid-responsive genes. In addition to their important roles in normal physiology and metabolism, glucocorticoids are administered exogenously as treatments for a wide variety of allergic, autoimmune, and neoplastic conditions. Identification of compounds that modulate aspects of GR signalling would be useful in dissecting glucocorticoid response pathways as well as developing GR modulators with more targeted clinical effects.
Traditionally, GR modulators have been identified using receptor binding or direct transactivation assays. However, assays for glucocorticoid-dependent nuclear translocation can also be used to screen for compounds affecting GR signaling.
Immunocytochemical staining has been used to assay for GR translocation, but is not suitable for high throughout screening due to the multiple reagent addition and wash steps required. Recently, a novel cell-based GR assay in Enzyme Fragment Complementation (EFC) format was developed by DiscoveRx (Fremont, CA). The assay uses EFC of b-galactosidase (b-gal) as an indicator of GR-translocation in engineered CHO-K1 biosensor cells. The enzyme acceptor (EA) fragment of b-gal resides in the nucleus , as designed through the use of a proprietary set of sequence additions and modifications. The small peptide enzyme donor (ED) fragment of b-gal is fused directly to the C-terminus of GR, and is localized in the cytoplasm is the absence of receptor signaling. Upon binding to a GR ligand, the complex translocates to the nucleus, where intact enzyme activity is restored by complementation and b-gal activity is detected. We optimized this GR-EFC assay in homogenous 1536-well plate assay format for high throughput screening.
NCGC Assay Protocol Summary:
CHO-K1 cells stably expressing NLS-enzyme acceptor fragment (EA) of b-gal and GR-enzyme donor (ED) fragment of b-gal were maintained in F12 medium (Invitrogen, Carlsbad, CA) at 37 Celsius degrees under a humidified atmosphere containing 5% CO2 and 95% air. The medium contained 10% FBS, 2 mM L-glutamine, 50 U/ml penicillin 50 ug/ml streptomycin, and 250 ug/ml hygromycin and 500 ug/ml G418 (Invitrogen).
GR-translocation was measured beta-gal enzyme activity using the PathHunter Detection Kit containing cell membrane permeablizing reagent and beta-gal substrate (DiscoveRx, Fremont, CA). All compounds were screened as titrations from 0.6 nM to 46 uM final concentration. The assay was performed in 1536-well format as follows:
5 uL cell suspension (1,000 cells)/well
Incubation at 37 Celsius degrees for two hours
1.25 uL 1X detection buffer from the kit supplied by DiscoveRx
Incubation at room temperature for one hour
Read plate in luminescence mode in ViewLux plate reader (PerkinElmer)
Keywords: NIH Roadmap, MLSCN, MLI, MLSMR, GR-EFC, GREFC, qHTS, NCGC
Potency means the concentration at half of the fitted maximal effect.

Sequence of Glucocorticoid receptor (Homo sapiens) (P04150 whole entry, looked up): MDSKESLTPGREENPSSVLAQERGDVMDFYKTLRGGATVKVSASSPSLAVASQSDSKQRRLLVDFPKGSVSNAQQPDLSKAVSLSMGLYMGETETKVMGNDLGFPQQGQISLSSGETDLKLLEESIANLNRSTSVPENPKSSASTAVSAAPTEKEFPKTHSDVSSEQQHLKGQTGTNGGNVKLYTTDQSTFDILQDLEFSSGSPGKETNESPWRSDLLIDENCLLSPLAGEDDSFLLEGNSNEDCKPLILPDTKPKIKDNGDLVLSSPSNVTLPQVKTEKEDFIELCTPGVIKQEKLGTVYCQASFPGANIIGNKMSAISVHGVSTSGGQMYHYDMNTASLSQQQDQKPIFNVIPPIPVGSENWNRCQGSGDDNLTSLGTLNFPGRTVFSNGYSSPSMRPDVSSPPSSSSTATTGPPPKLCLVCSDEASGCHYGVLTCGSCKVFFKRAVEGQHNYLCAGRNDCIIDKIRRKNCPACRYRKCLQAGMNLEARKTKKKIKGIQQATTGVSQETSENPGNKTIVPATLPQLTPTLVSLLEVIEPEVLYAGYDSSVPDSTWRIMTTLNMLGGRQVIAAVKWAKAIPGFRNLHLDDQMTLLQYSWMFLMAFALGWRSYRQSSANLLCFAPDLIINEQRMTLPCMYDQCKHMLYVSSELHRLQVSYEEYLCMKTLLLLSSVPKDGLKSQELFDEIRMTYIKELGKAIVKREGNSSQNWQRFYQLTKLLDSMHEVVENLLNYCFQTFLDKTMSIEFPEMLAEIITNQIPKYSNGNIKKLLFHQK

Row | Structure (SMILES) | Potency
1 | O=c1[nH]c2ccccc2n1CCCN1CCN(C(c2ccccc2)c2ccccc2)CC1 | > 46 µM (inactive)
2 | NCCCS(=O)(=O)O | > 46 µM (inactive)
3 | O=C(O)c1cc([N+](=O)[O-])ccc1NCCCc1ccccc1 | > 46 µM (inactive)
4 | CN1CCc2cc(NC(=O)Nc3cccnc3)ccc21 | > 46 µM (inactive)
5 | Cn1c(=O)c2[nH]c(-c3ccccc3)nc2n(C)c1=O | > 46 µM (inactive)
6 | O=C1NC(O)=NC1(c1ccccc1)c1ccccc1 | > 46 µM (inactive)
7 | O=C(Nc1cccc(C(=O)Nc2ccc(S(=O)(=O)O)c3cc(S(=O)(=O)O)cc(S(=O)(=O)O)c23)c1)Nc1cccc(C(=O)Nc2ccc(S(=O)(=O)O)c3cc(S(=O)(=O)O)cc(S(=O)(=O)O)c23)c1 | > 46 µM (inactive)
8 | O=C(O)c1cc(=O)c2ccccc2[nH]1 | > 46 µM (inactive)
9 | NCCCCCCCCCCN | > 46 µM (inactive)
10 | CC(=O)SCC[N+](C)(C)C | > 46 µM (inactive)
11 | COc1ccccc1N1CCN(CCCCNS(=O)(=O)c2cccc3c(N(C)C)cccc23)CC1 | > 46 µM (inactive)
12 | c1cnc2c(c1)ccc1cccnc12 | > 46 µM (inactive) and > 9.22 µM (inactive)
13 | CCCn1c(=O)c2[nH]c(-c3ccc(OCC(=O)NCCN)cc3)nc2n(CCC)c1=O | > 46 µM (inactive)
14 | Ic1ccc(N2CCN(Cc3c[nH]c4ncccc34)CC2)cc1 | > 46 µM (inactive)
15 | N=C(N)SCCc1ccc(CCSC(=N)N)cc1 | > 46 µM (inactive)
16 | O=S(=O)(c1cccc2c(I)cccc12)N1CCCNCC1 | > 46 µM (inactive)
17 | Cc1ccc(O)c(N=Nc2ccccc2)n1 | > 46 µM (inactive)
18 | O=C(O)CC[C@@H](C(=O)O)N1C(=O)c2ccccc2C1=O | > 46 µM (inactive) and > 9.22 µM (inactive)
19 | O=C(O)Cc1ccc(-c2ccccc2)cc1 | > 20.6 µM (inactive)
20 | CC(C)NC[C@H](O)COc1cccc2[nH]ccc12 | > 46 µM (inactive)

Row | Structure (SMILES) | Potency
21 | Fc1ccc(C(OCCCc2cnc[nH]2)c2ccc(F)cc2)cc1 | > 46 µM (inactive)
22 | O=C1C(SCCO)=C(SCCO)C(=O)c2ccccc21 | > 46 µM (inactive)
23 | Cn1cc(C2=C(c3ccc(Cl)cc3Cl)C(=O)NC2=O)c2ccccc21 | > 46 µM (inactive)
24 | Oc1cc2c(cc1O)CN(C(=S)NCCc1ccc(Cl)cc1)CCC2 | > 46 µM (inactive)
25 | CCCN(CC1CC1)c1nc(C)nc(Nc2c(Cl)cc(Cl)cc2Cl)c1Cl | > 46 µM (inactive)
26 | O=C(O)[C@@H]1C[C@@H](C(=O)O)N1 | > 46 µM (inactive)
27 | CN1[C@@H]2CC[C@H]1CC(OC(c1ccccc1)c1ccccc1)C2 (stereo not given in full) | > 46 µM (inactive) and > 9.22 µM (inactive)
28 | Cc1c(N)c(=O)n(-c2ccccc2)n1C | > 20.6 µM (inactive)
29 | C[N+](C)(CCCCCC[N+](C)(C)CCCN1C(=O)c2cccc3cccc(c23)C1=O)CCCN1C(=O)c2cccc3cccc(c23)C1=O | > 46 µM (inactive)
30 | COc1ccccc1N1CCN(CCN(C(=O)c2ccc(I)cc2)c2ccccn2)CC1 | > 46 µM (inactive)
31 | NC[C@@H]1O[C@H](C23CC4CC(CC(C4)C2)C3)Cc2c1ccc(O)c2O | > 46 µM (inactive)
32 | O=C(c1cc(O)c(O)c([N+](=O)[O-])c1)c1ccccc1F | > 46 µM (inactive)
33 | N#C/C(=C\c1ccc(O)c(O)c1)C(=O)c1ccc(O)c(O)c1 | > 46 µM (inactive)
34 | Cc1cc(NC(=O)Nc2ccc3c(ccn3C)c2)sn1 | > 46 µM (inactive)
35 | CN(C)C(N)=NCCC[C@H](N)C(=O)O | > 46 µM (inactive)
36 | COc1ccccc1CNCCCCCCNCCCCCCCCNCCCCCCNCc1ccccc1OC | > 46 µM (inactive)
37 | O=C(O)c1ccccc1Nc1cccc(C(F)(F)F)c1 | > 20.6 µM (inactive)
38 | O=C(O)c1cc(=O)c2c(Cl)cc(Cl)cc2[nH]1 | > 46 µM (inactive)
39 | CCCCN1CCC(n2c(=O)[nH]c3ccccc32)CC1 | > 46 µM (inactive)
40 | N[C@@H](CC(=O)O)C(=O)O | > 46 µM (inactive)
